Results from PubChem BioAssay (NCI).
About 83,000 compounds went through this panel and 20% of them were active in at least one assay; those are over-represented in the sample as a whole.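 Interpretation: 100, growth as untreated; towards 0, rising growth inhibition; 0, no net growth; 0 to -100, cell death. Compounds scoring below 10 were considered active.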 The source made the active and inactive calls.

Assays:
Test in all cases: NCI-60 one-dose screen, 48 h (100 = growth as untreated, 0 = no growth, -100 = all killed)
Settings in all cases: 10 µM unless noted
DU-145 prostate = system: DU-145 prostate
K-562 leukemia = system: K-562 leukemia
MALME-3M melanoma = system: MALME-3M melanoma
MDA-MB-231 breast = system: MDA-MB-231 breast
RXF 393 renal = system: RXF 393 renal
SF-268 CNS = system: SF-268 CNS
SF-295 CNS = system: SF-295 CNS
SF-539 CNS = system: SF-539 CNS
UACC-257 melanoma = system: UACC-257 melanoma
M14 melanoma = system: M14 melanoma

Measured: growth

COc1ccc(Cn2cc(C(=O)N=Nc3c(O)[nH]c4c(Cl)cccc34)nn2)cc1
inactive: DU-145 prostate 105% | K-562 leukemia 89.2% | MALME-3M melanoma 99.7% | MDA-MB-231 breast 98.5% | RXF 393 renal 109% | SF-268 CNS 94.7% | SF-295 CNS 109% | SF-539 CNS 108% | UACC-257 melanoma 92.9% | M14 melanoma 106%

O=C(CBr)CN1C(=O)c2ccccc2C1=O
inactive: DU-145 prostate 104% | K-562 leukemia 89.7% | MALME-3M melanoma 100% | MDA-MB-231 breast 107% | RXF 393 renal 120% | SF-268 CNS 99.1% | SF-295 CNS 101% | SF-539 CNS 96.2% | UACC-257 melanoma 101% | M14 melanoma 104%

CC1(C)CC[C@]2(C(=O)O)CC[C@]3(C)C(=CC[C@@H]4[C@@]5(C)C[C@@H](Cc6cn([C@@H]7O[C@H](CO)[C@@H](O)[C@H](O)[C@H]7O)nn6)[C@H](O)C(C)(C)[C@@H]5CC[C@]43C)[C@@H]2C1
inactive: DU-145 prostate 112% | K-562 leukemia 90% | MALME-3M melanoma 112% | MDA-MB-231 breast 97.2% | RXF 393 renal 106% | SF-268 CNS 103% | SF-295 CNS 99.3% | SF-539 CNS 101% | UACC-257 melanoma 88.8% | M14 melanoma 97.5%

CCCNc1nc2ccccc2c2c(=O)c3cccc(Cl)c3sc12
inactive: DU-145 prostate 98.2% | K-562 leukemia 86% | MALME-3M melanoma 81.9% | MDA-MB-231 breast 105% | RXF 393 renal 98.5% | SF-268 CNS 101% | SF-295 CNS 98.8% | SF-539 CNS 110% | UACC-257 melanoma 107% | M14 melanoma 101%

COc1ccc(/C(C)=C(\c2ccc(OCCN3CCCCCC3)cc2)c2ccc(OC(=O)c3ccccc3)cc2)cc1
inactive: DU-145 prostate 71.8% | MALME-3M melanoma 22.7% | MDA-MB-231 breast 52.6% | RXF 393 renal 16.4% | SF-268 CNS 44.4% | SF-295 CNS 20.6% | SF-539 CNS 45.2%
active: K-562 leukemia 1.82% | UACC-257 melanoma -15.5% | M14 melanoma -39%

CC[C@@H](c1ccc2cc(OC)ccc2c1)C(C)(C)C(=O)F
active: UACC-257 melanoma -0.544%
inactive: DU-145 prostate 104% | K-562 leukemia 104% | MALME-3M melanoma 97.1% | MDA-MB-231 breast 106% | RXF 393 renal 98.6% | SF-268 CNS 113% | SF-295 CNS 98.7% | SF-539 CNS 103% | M14 melanoma 99.2%

CCn1c2ccc(O)cc2c2c(C)c3c[n+](C(C)C)ccc3c(C)c21
inactive: DU-145 prostate 29.6% | K-562 leukemia 41% | MDA-MB-231 breast 45.4% | RXF 393 renal 53.4% | SF-268 CNS 14% | SF-295 CNS 60.5% | SF-539 CNS 38.7% | UACC-257 melanoma 37% | M14 melanoma 36.5%
active: MALME-3M melanoma -6.64%

CCN1C(=O)N(CC)C2C1NN=c1s/c(=C\c3cc4ccccc4[nH]3)c(=O)n12 (stereo not given)
active: K-562 leukemia 9.13% | SF-539 CNS -21.9%
inactive: DU-145 prostate 16.4% | MALME-3M melanoma 33.4% | MDA-MB-231 breast 14.7% | RXF 393 renal 47.3% | SF-268 CNS 25.6% | SF-295 CNS 18.6% | UACC-257 melanoma 45.5% | M14 melanoma 19.8%

COc1cc(/C=C2\CN(S(=O)(=O)c3ccc(C)cc3)C/C(=C\c3cc(CN4CCCCC4)c(O)c(OC)c3)C2=O)cc(CN2CCCCC2)c1O
active: DU-145 prostate -88.1% | K-562 leukemia -24.2% | MALME-3M melanoma -82.4% | MDA-MB-231 breast -73.1% | RXF 393 renal -72.1% | SF-268 CNS -61.1% | SF-295 CNS -74.7% | SF-539 CNS -84.8% | UACC-257 melanoma -89.6% | M14 melanoma -89%

C(/C=C/c1ccccc1)=Nc1ccc(CCc2ccc(N=C/C=C/c3ccccc3)cc2)cc1
inactive: DU-145 prostate 25.6% | K-562 leukemia 78.3% | MALME-3M melanoma 115% | MDA-MB-231 breast 92% | RXF 393 renal 83.8% | SF-268 CNS 104% | SF-295 CNS 73.3% | SF-539 CNS 108% | UACC-257 melanoma 97.9% | M14 melanoma 89.9%

COc1ccc(Nc2ncc(C(N)=O)c(NCCCNC(=O)C3CCC3)n2)cc1
inactive: DU-145 prostate 77.3% | K-562 leukemia 39.5% | MALME-3M melanoma 95.2% | MDA-MB-231 breast 26.5% | RXF 393 renal 17% | SF-268 CNS 80.9% | SF-295 CNS 75.7% | SF-539 CNS 14.3% | UACC-257 melanoma 112% | M14 melanoma 67.7%

CCCCCSB(SCCCCC)c1ccccc1
inactive: DU-145 prostate 108% | K-562 leukemia 112% | MALME-3M melanoma 101% | MDA-MB-231 breast 105% | RXF 393 renal 109% | SF-268 CNS 98.2% | SF-295 CNS 105% | SF-539 CNS 106% | UACC-257 melanoma 94.4% | M14 melanoma 102%

COC(c1ccc2ccccc2c1)C(C)C(F)F (stereo not given)
inactive: DU-145 prostate 110% | K-562 leukemia 97.1% | MALME-3M melanoma 99.5% | MDA-MB-231 breast 111% | RXF 393 renal 106% | SF-268 CNS 100% | SF-295 CNS 97.1% | SF-539 CNS 95.2% | UACC-257 melanoma 91.3% | M14 melanoma 99.1%

COc1ccc2nc3cc(Cl)ccc3c(NCCN)c2c1
active: DU-145 prostate -94.1% | K-562 leukemia -64.6% | MALME-3M melanoma -71% | MDA-MB-231 breast -71.6% | RXF 393 renal -85.9% | SF-268 CNS -53.7% | SF-295 CNS -92.3% | SF-539 CNS -72% | M14 melanoma -74.7%
inactive: UACC-257 melanoma 101%

CCN=C1C=CC(=C(c2ccc(N(C)C)cc2)c2ccc(N(C)C)cc2)c2ccccc21
active: DU-145 prostate 1.96% | MALME-3M melanoma -48.4% | MDA-MB-231 breast -12% | RXF 393 renal -29.2% | SF-268 CNS -8.78% | SF-295 CNS -37.5% | SF-539 CNS -57.4% | UACC-257 melanoma -10.1% | M14 melanoma -42.2%
inactive: K-562 leukemia 10.9%

O=C1NC(=Nc2ccc(O)cc2)S/C1=C\c1cccs1
inactive: DU-145 prostate 44.6% | K-562 leukemia 14.7% | MALME-3M melanoma 68.8% | MDA-MB-231 breast 57.9% | RXF 393 renal 41.2% | SF-268 CNS 50% | SF-295 CNS 34.8% | SF-539 CNS 16.7% | UACC-257 melanoma 70.5% | M14 melanoma 34.8%

CCN1C(=S)N(CC)C2C1NC(=S)N2/N=C/C=C/c1ccccc1OC (stereo not given)
inactive: DU-145 prostate 13.9% | K-562 leukemia 10.2% | MALME-3M melanoma 53.5% | MDA-MB-231 breast 11.5% | RXF 393 renal 20.4% | SF-268 CNS 56.4% | SF-295 CNS 12.4% | UACC-257 melanoma 53.6% | M14 melanoma 10.3%
active: SF-539 CNS -18.5%

CCCCCCCCn1ccc2cc(NC(=O)Cn3cc(CN4CCOCC4)nn3)ccc21
inactive: DU-145 prostate 106% | K-562 leukemia 89.1% | MALME-3M melanoma 100% | MDA-MB-231 breast 90.5% | RXF 393 renal 91.9% | SF-268 CNS 106% | SF-295 CNS 90.1% | SF-539 CNS 104% | UACC-257 melanoma 104% | M14 melanoma 91%

COc1ccc(C(O)c2cc3c(N)c(C(=O)Nc4cccc(Cl)c4)sc3nc2C)cc1 (stereo not given)
inactive: K-562 leukemia 10.7% | MALME-3M melanoma 41% | MDA-MB-231 breast 20.2% | SF-268 CNS 28.9% | UACC-257 melanoma 47.1% | M14 melanoma 21.3%
active: DU-145 prostate 8.86% | RXF 393 renal -10.9% | SF-295 CNS 9.76% | SF-539 CNS 2.14%

Cn1ncc2ccc(-c3nc(-c4ccccc4)[nH]c3-c3n[nH]c(=O)n3C3CC3)cc21
inactive: DU-145 prostate 106% | K-562 leukemia 101% | MALME-3M melanoma 95.6% | MDA-MB-231 breast 98% | RXF 393 renal 106% | SF-268 CNS 102% | SF-295 CNS 101% | SF-539 CNS 97.6% | UACC-257 melanoma 94.9% | M14 melanoma 88.4%

O=c1nc(Nc2nc3ccccc3s2)[nH]c(=O)c2ccccc12
inactive: DU-145 prostate 106% | K-562 leukemia 95.9% | MALME-3M melanoma 99.7% | MDA-MB-231 breast 98.3% | RXF 393 renal 98.1% | SF-268 CNS 102% | SF-295 CNS 99.3% | SF-539 CNS 97.5% | UACC-257 melanoma 107% | M14 melanoma 101%

COC1=CC(c2ccc[nH]2)=N/C1=C\c1[nH]c(C)c(CC(=O)OCc2ccccc2)c1C
active: K-562 leukemia 2.58% | MALME-3M melanoma -67.9% | MDA-MB-231 breast -13.6% | RXF 393 renal -26.7% | SF-268 CNS 9.87% | SF-295 CNS -50.1% | SF-539 CNS -4.33% | UACC-257 melanoma -25% | M14 melanoma -55.9%
inactive: DU-145 prostate 20.8%

O=C1Nc2ccccc2C2c3cccn3-c3ccccc3N12 (stereo not given)
inactive: DU-145 prostate 94.8% | K-562 leukemia 23.9% | MALME-3M melanoma 71.7% | MDA-MB-231 breast 47.1% | RXF 393 renal 51.7% | SF-268 CNS 79% | SF-295 CNS 78.6% | SF-539 CNS 83.2% | UACC-257 melanoma 77.6% | M14 melanoma 53%

COc1cccc(Nc2ccnc3[nH]c4ccc([N+](=O)[O-])cc4c23)c1
inactive: DU-145 prostate 76.9% | K-562 leukemia 19% | MALME-3M melanoma 53% | MDA-MB-231 breast 60.1% | RXF 393 renal 33.5% | SF-268 CNS 60.7% | SF-295 CNS 45.5% | SF-539 CNS 48.9% | UACC-257 melanoma 57.4% | M14 melanoma 34%

O=C(Nc1ccccc1O)c1ccccc1Nc1ccnc(C(F)(F)F)c1
inactive: DU-145 prostate 104% | K-562 leukemia 86.2% | MALME-3M melanoma 112% | MDA-MB-231 breast 82.5% | RXF 393 renal 108% | SF-268 CNS 113% | SF-295 CNS 107% | SF-539 CNS 89.1% | UACC-257 melanoma 106% | M14 melanoma 98.6%

COc1cc2cc(NCc3ccc(OC(F)F)cc3)nc(C)c2cc1OC
inactive: DU-145 prostate 75.8% | K-562 leukemia 34% | MALME-3M melanoma 72.4% | MDA-MB-231 breast 62.6% | RXF 393 renal 67.1% | SF-268 CNS 73.2% | SF-295 CNS 35% | SF-539 CNS 69.1% | UACC-257 melanoma 87.5% | M14 melanoma 63.9%

CN1CCN(CCCOc2ccc3ncnc(Nc4ccc(Oc5cccc(F)c5)c(Cl)c4)c3c2)CC1
active: K-562 leukemia -30% | MALME-3M melanoma -72.4% | MDA-MB-231 breast -65.4% | RXF 393 renal -55.7% | SF-295 CNS -35% | SF-539 CNS -75.1% | UACC-257 melanoma -59.6% | M14 melanoma -75.7%
inactive: DU-145 prostate 15.2% | SF-268 CNS 40.5%
